Test systems include NCI-H23 lung; NCI-H226 lung; NCI-H322M lung; HOP-62 NSCLC; NCI-H460 lung; HOP-92 NSCLC; NCI-H522 lung; A549/ATCC NSCLC; 786-0 renal; COLO 205 colon.
Common to all, as to assay: NCI-60 one-dose screen, 48 h (100 = growth as untreated, 0 = no growth, -100 = all killed)
Holding throughout (conditions): 10 µM unless noted

Compounds without any hit were thinned out: in the full panel of roughly 83,000, 20% have a hit.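 For each line, cells grew in 96-well plates with the test compound present at a single concentration for 48 hours.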 Values without a mark were called inactive. Active and inactive are the calls of the source. The calls were made as follows: active = growth percent below 10; inactive = the rest.

With `CC(C)OC(=O)Nc1ccc(-c2nc(-c3cccc(OCCN4CCOCC4)c3)c(-c3ccnc(Br)c3)[nH]2)cc1`, the growth with NCI-H23 lung was 33%; in the experiment on NCI-H226 lung, 55.3%; in the experiment with NCI-H322M lung, 46.5%; in the experiment on HOP-62 NSCLC it was 28.4%; with NCI-H460 lung, 30%; in the experiment on HOP-92 NSCLC it was 29.8%. In addition, the growth with NCI-H522 lung was 49.9%; with A549/ATCC NSCLC, 40%; in the experiment with 786-0 renal, -33% (active); with COLO 205 colon it was -5.63% (active).

Regarding `COc1ccc(-c2cnc3ccccc3n2)cc1`, the growth with NCI-H23 lung is 93.2%; with NCI-H226 lung it was 82.7%; with NCI-H322M lung it was 95.2%; in the experiment on HOP-62 NSCLC it was 87.9%; in the experiment with NCI-H460 lung it was 101%; with HOP-92 NSCLC, 86.9%. Besides, the growth in the experiment on NCI-H522 lung is 80.2%; with A549/ATCC NSCLC, 94.6%; in the experiment on 786-0 renal, 95.4%; with COLO 205 colon, 104%.

Regarding `COc1cc(C2CC(c3ccc(N(C)C)cc3)=NN2C(C)=O)cc(OC)c1OC` (stereo not given), the growth in the experiment on NCI-H23 lung is 31.2%; in the experiment with NCI-H226 lung, 79.6%; in the experiment on NCI-H322M lung, 44.2%; with HOP-62 NSCLC, 47.8%; in the experiment with NCI-H460 lung, 10.8%; with HOP-92 NSCLC, 60.7%. For the same compound, the growth is -5.66% (active) in the experiment with NCI-H522 lung, 51.2% in the experiment on A549/ATCC NSCLC, 24.1% in the experiment on 786-0 renal and 19.2% in the experiment with COLO 205 colon.

Regarding `COc1ccc2sc3c(NCCCN(C)C)nc4ccccc4c3c(=O)c2c1`, the growth was 56.7% with NCI-H23 lung; 82.4% in the experiment on NCI-H226 lung; 80.3% with NCI-H322M lung; 74.7% in the experiment on HOP-62 NSCLC; -69.5% (active) in the experiment on NCI-H460 lung; 20% with HOP-92 NSCLC. For the same compound, the growth in the experiment with NCI-H522 lung is 79.4%; in the experiment on A549/ATCC NSCLC, 73.9%; in the experiment on 786-0 renal, 68.5%; with COLO 205 colon, -1.26% (active).

For `CS(=O)(=O)Nc1cc(-c2ccc3ncnc(Nc4cccc(Cl)c4F)c3c2)cnc1Cl`, the growth was 56.6% with NCI-H23 lung; 49.2% in the experiment with NCI-H226 lung; 47.2% in the experiment with NCI-H322M lung; 54.7% in the experiment with HOP-62 NSCLC; 41.5% with NCI-H460 lung; 13.3% with HOP-92 NSCLC. The growth is 53.8% with NCI-H522 lung, 67.4% in the experiment on A549/ATCC NSCLC, 29.6% in the experiment on 786-0 renal and 66.3% in the experiment on COLO 205 colon.

On to `COc1cccc(/C=C2\C=C(c3ccccc3)N(Cc3ccccc3)C2=O)c1`, for which the growth in the experiment on NCI-H23 lung is 71.1%; in the experiment on NCI-H226 lung it was 73%; in the experiment with NCI-H322M lung, 51%; in the experiment on HOP-62 NSCLC, 69.4%; in the experiment with NCI-H460 lung it was 72.3%; with HOP-92 NSCLC, 18.1%. For the same compound, the growth is 56.4% with NCI-H522 lung, 47.9% with A549/ATCC NSCLC, 57.3% with 786-0 renal and 74.3% in the experiment on COLO 205 colon.

Consider `O=C1/C(=C/c2ccccc2[N+](=O)[O-])Oc2ccc(O)c(O)c21`, for which the growth in the experiment with NCI-H23 lung was 33.5%; in the experiment with NCI-H226 lung, 83.3%; in the experiment on NCI-H322M lung, 81%; in the experiment with HOP-62 NSCLC, 71.3%; with NCI-H460 lung, 60.6%; in the experiment on HOP-92 NSCLC it was 76.6%. The growth with NCI-H522 lung is -18% (active); with A549/ATCC NSCLC, 72.3%; in the experiment on 786-0 renal, 47.2%; with COLO 205 colon it was 57.7%.

For `Cc1c(C(=O)NCCN2CCOCC2)cn2ncnc(Oc3ccc(NC(=O)Nc4ccc(Cl)c(C(F)(F)F)c4)cc3)c12`, the growth in the experiment on NCI-H23 lung is 13.9%; in the experiment with NCI-H226 lung it was 34.2%; in the experiment with NCI-H322M lung it was 73.8%; in the experiment on HOP-62 NSCLC it was 20.5%; in the experiment with NCI-H460 lung it was 3.24% (active); with HOP-92 NSCLC, 7.32% (active). Besides, the growth is 5.61% (active) in the experiment with NCI-H522 lung, 13.4% in the experiment on A549/ATCC NSCLC, 12.3% with 786-0 renal and -25.4% (active) in the experiment on COLO 205 colon.

In the case of `CCOC(=O)Nc1ccc(-c2nc(-c3cccc(OC)c3)c(-c3ccnc(Br)c3)[nH]2)cc1`, the growth in the experiment with NCI-H23 lung is 31.7%; in the experiment on NCI-H226 lung, 46.4%; in the experiment on NCI-H322M lung, 45.7%; with HOP-62 NSCLC, 30.2%; with NCI-H460 lung, 27.2%; in the experiment on HOP-92 NSCLC it was 42.2%. The growth with NCI-H522 lung is 30.2%; in the experiment with A549/ATCC NSCLC it was 36.9%; with 786-0 renal, 9.61% (active); in the experiment with COLO 205 colon, 49.2%.

As to `CC(C)c1cc(C(C)C)c(S(=O)(=O)Oc2ccc(NC(=O)c3ccc(Cl)cc3)cc2)c(C(C)C)c1`, the growth with NCI-H23 lung was 15.2%; with NCI-H226 lung it was 51.6%; with NCI-H322M lung, 60.4%; in the experiment on HOP-62 NSCLC, 57.9%; in the experiment on NCI-H460 lung, 13.4%; with HOP-92 NSCLC, 19.1%. The growth is 7.91% (active) in the experiment with NCI-H522 lung, 27.5% in the experiment on A549/ATCC NSCLC, 33.8% in the experiment with 786-0 renal and 32.7% with COLO 205 colon.

For `COc1ccc(NC(=O)n2nc(/C=C\c3ccc(O)c(OC)c3)cc2/C=C\c2ccc(O)c(OC)c2)cc1`, the growth in the experiment with NCI-H23 lung is 43.9%; in the experiment with NCI-H226 lung, 87.2%; in the experiment with NCI-H322M lung, 58.1%; in the experiment on HOP-62 NSCLC it was 32.7%; in the experiment with NCI-H460 lung, 14.2%; in the experiment with HOP-92 NSCLC, 89.1%. For the same compound, the growth was -13.5% (active) in the experiment on NCI-H522 lung, 27.3% with A549/ATCC NSCLC, 32.1% in the experiment on 786-0 renal and 107% with COLO 205 colon.

Consider `CCOc1ccc2nc(SCc3nc4n(n3)S(=O)(=O)c3ccccc3N4C)sc2c1`, for which the growth was 13.2% in the experiment on NCI-H23 lung; 32% in the experiment with NCI-H226 lung; 38.6% with NCI-H322M lung; -42.9% (active) in the experiment with HOP-62 NSCLC; 38.2% in the experiment with NCI-H460 lung; -14% (active) in the experiment on HOP-92 NSCLC. The growth in the experiment with NCI-H522 lung was 22.6%; in the experiment on A549/ATCC NSCLC, 24%; in the experiment with 786-0 renal it was -33.3% (active); in the experiment on COLO 205 colon, 23.3%.

As for `C#C[C@]1(O)CC[C@H]2[C@@H]3CC=C4c5sc(Nc6cc(F)ccc6F)nc5CC[C@]4(C)[C@H]3CC[C@@]21C`, the growth in the experiment on NCI-H23 lung was 4.23% (active); in the experiment with NCI-H226 lung, 49%; in the experiment on NCI-H322M lung it was 50.9%; with HOP-62 NSCLC, 0.529% (active); in the experiment with NCI-H460 lung, -54.4% (active); in the experiment on HOP-92 NSCLC, 13.1%. Moreover, the growth is 1.36% (active) in the experiment on NCI-H522 lung, 56.7% in the experiment on A549/ATCC NSCLC, -71.9% (active) in the experiment with 786-0 renal and 8.29% (active) in the experiment on COLO 205 colon.
